aSyn UTR inh = MLPCN primary screen, SNCA 5' untranslated region. alpha-synuclein 5'UTR reporter, inhibitor activity. inhibition, % (tested at 7.5 µM). 300,000 compounds, 0.82% hits; in the data active = inhibition above about 60%; inconclusive = no clear call, values can overlap the other calls;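 note: H4 neuroglioblastoma cells stably carrying SNCA 5'UTR luciferase fusion; 0% = DMSO wells and 100% = positive control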
Jurkat NFkB inh = lowers PMA/ionomycin-induced NF-kB signal in Jurkat cells. inhibition, % at 4 µM. PMA/ionomycin-induced NF-kB luciferase reporter, luminescence. 330,000 compounds, 0.53% hits. AID 435003; in the data active = inhibition above about 50%
697 NFkB inh = inhibitors of the PMA/ionomycin-induced NF-kB reporter in 697 B cells; 697 B-cell NF-kB luciferase reporter, 16 h; 330,000 compounds, 0.33% hits; AID 435022; inhibition, % at 4 µM; in the data active = inhibition above about 35%
Mdm2 MdmX PPI = disrupts the human Mdm2-MdmX interaction | SaOS-2 split-luciferase Mdm2/MdmX complementation, luminescence | 330,000 compounds, 3% hits | inhibition, % at 8 µM | O15151+Q00987;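 active = inhibition of at least 50% at 8 µM in the primary screen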
Gli-Sufu antag = antagonists of Gli-Sufu signaling; Sufu-KO-LIGHT fibroblasts, Gli luciferase reporter luminescence; inhibition, % at 5 µM; 340,000 compounds, 0.74% hits; AID 588413;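 active = inhibition above about 55%, limit read from the data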;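 note: 0% = DMSO-treated cells and 100% = wells with medium but no cells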
CSC inhib = cancer stem cell inhibition; AID 2717; inhibition, % at 7.5 µM; 300,000 compounds, 1.1% hits; cancer stem cell-like cells viability, luminescence; in the data active = inhibition above about 75%; inconclusive = no clear call, values can overlap the other calls; tested in HMLE shEcad cells
Mdm2-MdmX conf = confirmation of human Mdm2/MdmX interaction inhibitors; shares compounds with Mdm2 MdmX PPI; Mdm2-MdmX binding, luminescent assay; inhibition, % at 8 µM; 10,000 compounds, 55% hits; AID 489028; in the data active = inhibition above about 40%
Full FLuc ctr = inhibits full-length luciferase, flagging false Mdm2/MdmX hits; shares compounds with Mdm2 MdmX PPI; SaOS-2 full-length luciferase counterscreen, luminescence; inhibition, % at 8 µM; 6,200 compounds, 77% hits;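 active = mean inhibition at 8 µM reaching about 37%, which flags the compound as non-specific, limit read from the data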;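 note: p53-null SaOS-2 cells with luciferase driven by a doxycycline-inducible promoter; compound on cells about two nights before reading with doxycycline added after day one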
Gli antag conf = Gli-SUFU antagonism confirmation, single concentration. shares compounds with Gli-Sufu antag. Sufu-KO-LIGHT cells, Gli luciferase reporter, luminescence. inhibition, % at 5 µM. 2,500 compounds, 40% hits;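 active = mean inhibition at 5 µM reaching about 45%, limit read from the data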;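 note: plate controls were DMSO-treated cells for no effect and wells lacking cells for full effect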
SufuKO cytotox = cytotoxic in Gli-SUFU antagonist counter-screen. AID 651994. Sufu-KO-LIGHT cells cytotoxicity, ATP luminescence. 2,500 compounds, 32% hits. shares compounds with Gli-Sufu antag. cytotoxicity, % at 5 µM;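 active = mean cytotoxicity at 5 µM above about 25%, limit read from the data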;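 note: cells exposed to compound overnight for roughly 16 to 18 hours; plate controls were DMSO wells with cells for no effect and medium without cells for full effect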
Wnt3a cs = inhibits Wnt3a reporter, counter-screen for Gli-SUFU antagonists; shares compounds with Gli-Sufu antag; Wnt-LIGHT cells, Wnt3a-driven luciferase reporter, luminescence; inhibition, % at 6.25 µM; 2,500 compounds, 20% hits; AID 651995;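 active = mean inhibition above about 25%, limit read from the data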
Numbers without * were called inactive; ? = inconclusive; nt = no result given. Only some compounds are listed: those with a hit (about 4.5% of all), similar ones and a draw of the others.

SMILES	aSyn UTR inh	Jurkat NFkB inh	697 NFkB inh	Mdm2 MdmX PPI	Gli-Sufu antag	CSC inhib	Mdm2-MdmX conf	Full FLuc ctr	Gli antag conf	SufuKO cytotox	Wnt3a cs
COC(=O)c1cc(C(=O)N2CCN(c3ccccc3OC)CC2)cc([N+](=O)[O-])c1	43.7	40.6	23.8	51.9*	51.5	-9.2	55.6*	59.5*	39.4	50.1*	-36.7
O=C(c1cccc(S(=O)(=O)N2CCCc3ccccc32)c1)N1CCN(c2ccccc2)CC1	nt	-6.6	13.0	19.3	52.2	-6.3	nt	nt	19.2	9.6	-36.8
C#CC[N+](C)(C)CCCCCCCCCC	75.3*	29.8	-7.5	70.7*	55.7*	-0.5	67.6*	55.9*	58.4*	36.5*	47.5*
CCOc1ccc(/C=C2\SC(=S)N(CCC(=O)N(CCO)c3ccccc3)C2=O)cc1	54.7	-6.1	21.5	65.0*	50.7	8.9	17.1	nt	18.1	23.4	-10.7
CCCCCCCCn1c(=O)c(C(=O)OC)c(N)c2ccccc21	17.5	17.4	-18.0	75.5*	67.5*	9.5	6.4	nt	29.7	12.5	27.8*
CC1=CC(C)(C)N2C(=O)C3(C(C#N)=C(N)Oc4cc(C)oc(=O)c43)c3cc(C)cc1c32 (centres undefined)	2.0	-3.7	-12.9	-3.9	3.4	0.7	nt	nt	nt	nt	nt
CCOC(=O)C(=O)NCC(c1cccs1)S(=O)(=O)c1ccc(Cl)cc1 (centres undefined)	-36.5	-2.1	-8.1	-14.9	55.0	-0.2	nt	nt	32.5	15.1	20.9
C=CCNc1nc2c(c(=O)n(C)c(=O)n2C)n1CC	13.1	13.9	9.1	-6.5	2.4	-2.3	nt	nt	nt	nt	nt
COc1ccc(C(=O)c2ccc(Cl)cc2)c2ccccc12	17.2	13.2	5.9	37.8	9.0	59.6	nt	nt	nt	nt	nt
CC(Nc1nc(-c2ccc(F)cc2)cs1)c1nc2cc(Cl)c(Cl)cc2n1CCOCCO (centres undefined)	-36.3	4.9	-11.9	30.3	16.5	-1.8	nt	nt	nt	nt	nt
Cc1cc(C(=O)CSc2nc3ccccc3c(=O)n2C)c(C)n1Cc1ccc2c(c1)OCO2	3.3	37.2	-14.6	63.4*	73.3*	20.7	32.1	nt	77.8*	37.9*	48.8*
CCN(CC)C(=O)Oc1ccc(Br)c2ccccc12	24.1	1.7	1.5	-22.4	1.0	-7.8	nt	nt	nt	nt	nt
CC#CC[N+](C)(C)CCCCCCCCCCCC	8.4	35.9	32.1	87.3*	87.7*	33.0	64.3*	29.6	88.6*	31.2*	16.8
O=C(Nc1ccccc1Cl)C1CCN(S(=O)(=O)c2cccc3nonc23)CC1	10.6	-0.7	1.4	14.9	-0.6	-0.5	nt	nt	nt	nt	nt
COc1ccc(Cl)cc1C(=O)Nn1cnnc1	-3.8	11.6	11.2	23.5	0.6	-9.7	nt	nt	nt	nt	nt
COc1ccc(-c2c[n+](CC(=O)OC3CC(C)CCC3C(C)C)c3n2CCC3)cc1 (centres undefined)	-19.9	16.1	5.5	62.9*	89.8*	-2.1	31.3	56.6*	89.5*	26.0*	19.9
CC(=O)Nc1ccc(CNc2ncnc3ccc(-c4c(C)noc4C)cc23)cc1	nt	-21.1	-78.5	88.0*	72.7*	16.4	68.4*	49.0*	77.7*	30.9*	-21.9
CC(C)[C@@H]1CC[C@@H](C)C[C@H]1OC(=O)C[n+]1cc(-c2ccc(Cl)cc2)n2c1CCCCC2	-1.9	21.3	-13.8	77.8*	66.0*	21.9	72.8*	28.7	77.2*	34.8*	-32.5
CNc1ccc(N=Nc2cccc3ncccc23)cc1	nt	nt	nt	nt	40.9	nt	nt	nt	nt	nt	nt
CC[N+]1=C(C)C(C)(C)c2cc(C)ccc21	-6.9	37.4	-36.6	80.6*	56.8*	?	62.5*	28.2	45.5*	16.8	-3.0
COc1ccc(/C=C/C(=O)OCC(=O)NC2CCCC2)cc1	nt	4.8	7.9	-10.0	1.5	nt	nt	nt	nt	nt	nt
